Compound activity as filed in PubChem.
A selection: hits, their analogues and other compounds. The true share with any hit is near 3.9%.
H9c2 protect: protects H9c2 cardiomyocytes from peroxide injury | 360,000 tested, 0.63% active | protection from H2O2 cell death, % at 20 µM | H2O2 injury protection, ATPLite, 2 h | AID 588492;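 active = compounds giving at least 50% protection of heart cells from peroxide-induced death in the single-dose screen, raw or plate-pattern-corrected value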;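 also: 0% = DMSO wells with peroxide and 100% = DMSO wells without peroxide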
NTR1 ag: agonists of human neurotensin receptor NTR1; P30989; NTR1-U2OS beta-arrestin-GFP spot imaging, agonist mode; activation, % at 20 µM; 330,000 tested, 0.17% active;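 active = activation at or above 40% of the spot to cytoplasm intensity ratio, with at least 20 cells analyzed; inconclusive = wells under 20 cells, flagged as cytotoxic or low count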;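 also: 0% = DMSO without peptide and 100% = 100 nM NTR1 peptide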
ALR H2O2 inh: human ALR oxidase inhibition via reduced H2O2; purified ALR, DTT oxidation, H2O2 HRP-luminol luminescence; 290,000 tested, 3.8% active; P55789; inhibition, % (concentration not given with the values); AID 485317;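 active = mean replicate inhibition above about 79%, with every replicate also reaching it, limit read from the data; inconclusive = only one of the two criteria met; inactive = mean below limit and not every replicate reaching it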
Target sequence (P55789 whole entry, looked up): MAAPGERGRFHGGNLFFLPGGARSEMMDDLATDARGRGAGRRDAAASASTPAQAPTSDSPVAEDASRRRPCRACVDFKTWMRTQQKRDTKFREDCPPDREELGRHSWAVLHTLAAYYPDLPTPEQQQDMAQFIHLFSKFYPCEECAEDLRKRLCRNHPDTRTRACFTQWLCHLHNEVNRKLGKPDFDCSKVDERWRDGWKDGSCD
UBC9 SUMO inh: blocks human SUMOylation mediated by UBC9; 290,000 tested, 0.36% active; inhibition, % at 35 µM; AID 2006; HTRF SUMOylation assay, SAE1/SAE2 + UBC9, in vitro; P63279; in the data active = inhibition above about 50%, passing the limit was not always enough; inconclusive = no clear call, values can overlap the other calls
Target sequence (P63279 whole entry, looked up): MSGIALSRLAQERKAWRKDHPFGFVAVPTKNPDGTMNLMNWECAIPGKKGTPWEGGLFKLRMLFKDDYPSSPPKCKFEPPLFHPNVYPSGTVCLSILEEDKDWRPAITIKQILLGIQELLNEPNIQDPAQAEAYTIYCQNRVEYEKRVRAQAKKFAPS
* marks the source's active call; other numbers are inactive results; ? = inconclusive; nt = no result shown.

SMILES	H9c2 protect	NTR1 ag	ALR H2O2 inh	UBC9 SUMO inh
CCCc1nnc(NC(=S)Nc2ccccc2)s1	-2	5	0	0
CC(=O)Nc1ccc(N2CCN(C(=O)c3cccs3)CC2)cc1	-4	-1	-18	11
Cc1[nH]n(-c2ccccc2)c(=O)c1C(C[N+](=O)[O-])c1ccc(F)cc1 (stereo not given)	2	3	nt	88*
COc1ccc(NC2CCCN(C(=O)COc3ccc(C)cc3)C2)cc1 (stereo not given)	-1	1	90*	-15
O=C(Nc1ccccc1N1CCCCC1)c1ccc(N2C(=O)c3ccccc3C2=O)cc1	-1	5	-10	7
Cc1ccc(NC(=O)c2nc[nH]c2C(=O)NCCCNC(=O)c2[nH]cnc2C(=O)Nc2ccc(C)cc2)cc1	66*	2	2	nt
COc1cccc(Sc2ccccc2CN(C)C)c1	-8	2	-7	-7
Cn1cc(S(=O)(=O)N2CCOCC2)cc1C(=O)NCc1ccc(Cl)cc1	5	3	7	6
O=Cc1ccc(-c2nc3ccccc3s2)o1	-5	4	45	15
COCCCn1c(=O)/c(=C\c2cccc(OC)c2OC)s/c1=C(/C#N)C(=O)Nc1ccc(C(=O)O)cc1	11	3	98*	14
CN(C)/N=C/c1ccc(OC(=O)c2cccc([N+](=O)[O-])c2)cc1	-8	3	98*	2
CCOc1cc(C(=O)Nc2cc3c(cc2N2CCCC2)n(C)c(=O)n3C)cc(OCC)c1OCC	-2	2	-4	nt
COc1ccccc1NC(=O)CSc1sc2c(O)cc(=O)[nH]c2c1C#N	2	-3	95*	16
COc1cccc(/C=N/NC(=O)NC2CCCCC2)c1O	-5	0	90*	7
O=C(CN1CCCC1)Nc1c2c(cc3c1CCC3)CCC2	-2	1	-15	7
CCOc1ccc(/C=C(\C#N)C(=O)Nc2ccccn2)cc1	-3	0	12	10
CC(=O)c1ccccc1OCC(O)CN1CCN(CCN2C(=O)c3cccc4cccc(c34)C2=O)CC1 (stereo not given)	58*	2	-16	3
O=c1c2sccc2[nH]c(=S)n1Cc1ccccc1	6	-2	31	4
NNC(=O)c1ccc(O)cc1O	8	1	99*	-4
O=C(CSc1ccc2nnc(CCNC(=O)c3ccccc3)n2n1)NCCc1ccccc1	2	-2	24	6
COc1ccc(/C=C2\CC/C(=C\c3ccc(OC)c(OC)c3)C2=O)cc1OC	-8	11	3	4
COc1ccc(N2CC(C(=O)Nc3nnc(SCC(=O)Nc4ccc(NC(C)=O)cc4)s3)CC2=O)cc1 (stereo not given)	-2	nt	nt	nt
CCSc1nnc(NC(=O)CSc2sc3c(O)cc(=O)[nH]c3c2C#N)s1	4	-2	70	32
Cc1c(Cl)c(-c2n[nH]c(=S)n2-c2ccc(F)cc2)nn1C	1	-2	91*	14
Oc1c(Br)cccc1/C=N/c1ncn[nH]1	67*	-1	-15	26
SMILES	H9c2 protect	NTR1 ag	ALR H2O2 inh	UBC9 SUMO inh
COC(=O)CN1C(=O)COc2ccc(S(=O)(=O)NCc3ccc(Cl)cc3)cc21	4	0	-3	-5
C(=N\Nc1ccccc1)/c1ccc(N2CCOCC2)cc1	-8	0	-35	26
N#Cc1ccsc1NC(=O)CN1CCN(c2ccc(O)cc2)CC1	0	1	99*	70
Cc1cc(NC(=O)Nc2cccc(Cl)c2)no1	-7	nt	nt	nt
COC(CNC(=O)c1ccc2c(c1)nc(C)n2-c1cccc(F)c1)OC	7	-1	1	0
COc1cccc(C(=O)N/N=c2/oc3ccccc3cc2C(N)=O)c1	34	1	-13	7
CCN(CC)c1ccc(CN(C(=O)c2ccco2)C2CCS(=O)(=O)C2)cc1 (stereo not given)	8	1	99*	19
C#CCN1C(=O)S/C(=C\c2ccc(-c3ccc(C(=O)O)cc3C)o2)C1=O	6	nt	90*	32
O=[N+]([O-])c1ccc2oc(C(O)c3cccc(Cl)c3)cc2c1 (stereo not given)	-4	3	-7	-6
COc1ccc2nc(-c3ccco3)c(-c3ccco3)nc2c1	5	1	10	71*
S=C(c1c[nH]c2ccc(Br)cc12)N1CCOCC1	1	-2	99*	-28
CC(C)c1nnc(NC(=O)c2sc3ccccc3c2Cl)s1	-18	1	98*	8
Cc1ccc(Cl)cc1N1CCN(C(=O)c2cn(C)c(=O)c3c2c2ccccc2n3C)CC1	0	28	nt	-20
Cc1sc2nc(CSCC(=O)Nc3cc(F)ccc3F)[nH]c(=O)c2c1C	-5	-2	-8	nt
CCn1c2ccccc2c2cc(NC(=O)CSc3nnc(-c4ccc(OC)c(OC)c4)n3N)ccc21	38	-2	98*	-8
CSc1ncc(Cl)c(C(=O)C(C#N)c2nc3c(C)cc(C)cc3c(=O)[nH]2)n1 (stereo not given)	-10	6	86*	23
CCOc1cc(/C=C2\SC(=S)N(NC(=O)c3cccnc3)C2=O)ccc1O	5	2	99*	0
CC(NC(=O)c1ccc(N(C)C)cc1)C(c1cccs1)N1CCN(C)CC1 (stereo not given)	4	0	78*	2
COc1ccc(/C=N/NC(=O)c2cccc(Br)c2)cc1CSc1ccccn1	7	2	-3	11
CN1C(=O)C2C(c3ccc(N(C)C)cc3)=NN(Cc3ccccc3)C2C1=O (stereo not given)	0	-1	99*	-16
CCn1c(SCC(=O)N2CCN(c3ccccc3)CC2)nc2c(c1=O)SC(C)C2 (stereo not given)	58*	0	68	27
O=C(CC1C(=O)NCCN1Cc1cccc(Oc2ccccc2)c1)NCCCn1cccn1 (stereo not given)	3	-1	-1	0
CCOC(=O)c1cc(NC(=O)N(C)C2CCCCC2)c(C)nc1C	-2	0	4	-10
NNc1nc(-c2ccccc2)cs1	-2	0	99*	8
N#C/C(=C\c1ccc(O)c(O)c1)C(=O)Nc1cccc2ncccc12	55*	-1	99*	nt
COc1ccccc1-n1c(=O)c2c3c(sc2n2c(SC(C)C)nnc12)CCC3	18	0	-6	-21
Oc1ccc(Cc2ccc(Cl)cc2)c(O)c1	-4	0	97*	-4
Cc1cccc(-n2c(O)c(/C=N/NC(=O)c3ccccc3Cl)c3ccccc3c2=O)n1	18	1	96*	-18
Cc1ccc2[nH]c3c(N4CCCCCC4)ncnc3c2c1	nt	nt	nt	-4
